High-throughput results: PubChem BioAssay, National Center for Advancing Translational Sciences (NCATS)
TbPYK inhibitor – qHTS of Trypanosoma Brucei Inhibitors. pyruvate kinase (Trypanosoma brucei), Q57TT1. TbPYK enzyme, Kinase-Glo Plus ATP luminescence, 45 min. Potency, µM (doses to about 76.8 µM), without a hit: top-dose activity, negative = inhibition, hits mostly inhibitors. 410,000 compounds, 0.12% hits. AID 624173, 2012; further: potency means the concentration at half of the fitted maximal effect; on the % scale 0 is the no-effect control and ±100 the full control effect; nearly all actives have a fitted effect of over 50% in size
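Activity of T. brucei pyruvate kinase was followed by Kinase-Glo Plus luminescence after the enzyme reacted 45 min at room temperature with 130 uM ADP (final) and substrate. Test compounds were added before ADP at multiple concentrations.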
CHX counter-1 – Cycloheximide Counterscreen for Small Molecule Inhibitors of Shiga Toxin. 300,000 compounds, 12% hits. cell reporter, cycloheximide protein synthesis inhibition counterscreen. max response, %; in the data active means max response mostly above about 13%, no sharp cut-off; inactive means mostly below about 14%; further: read at 38.3 µM for the half of the compounds with a filed dose; 0% is about no effect
RE007 growth inh – qHTS Assay for Inhibitors of the HIV-1 protein Vpr | S. pombe RE007 Vpr strain, BacTiter-Glo ATP luminescence, 24 h | Potency, µM (titrated, usually from 92.2 µM), without a hit: at the top dose activity change, negative = less growth, usual class: inhibitors | 360,000 compounds, 0.21% hits | AID 651644, 2012; active means well fitted falling curve with a large enough effect; inconclusive means small, poorly fitted or top-dose-only effect; inactive means no such curve, though single readings can be large or run the other way; further: potency means the concentration at half of the fitted maximal effect; on the % scale 0 is the no-effect control and ±100 the full control effect; nearly all actives have a fitted effect of over 50% in size
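Fission yeast strain RE007, carrying one chromosomally integrated HIV-1 vpr copy, was seeded at OD 0.01 in PMG+AL medium with 23 nL pinned compound. After 24 h at 30 °C and 99% humidity, viability was read by BacTiter-Glo luminescence.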
LmPK inhibitor – qHTS Assay for Inhibitors of Leishmania Mexicana Pyruvate Kinase (LmPK) | 290,000 compounds, 0.37% hits | AID 1721, 2009 | Potency, µM (top dose mostly 57.5 µM), for inactives: top-dose activity change, negative = inhibition, hits mostly inhibitors | purified LmPK, Kinase-Glo ATP luminescence, 1 h | Q27686; further: potency means the concentration at half of the fitted maximal effect; on the % scale 0 is the no-effect control and ±100 the full control effect
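Screened at intermediate enzyme activity to detect both inhibitors and activators: LmPK at 0.1 nM, with a 0.5 nM enzyme column as activation reference. PEP 0.5 mM, ADP 0.1 mM; ATP detected by luminescence after 1 h.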
Shiga inhibitor – A qHTS for Small Molecule Inhibitors of Shiga Toxin; Vero cells, Shiga toxin protein synthesis inhibition reporter; inhibition, % at 38.7 µM; 290,000 compounds, 9.2% hits; AID 2315, 2010; in the data active means inhibition mostly above about 28%, no sharp cut-off; inactive means mostly below about 43%; further: 0% is about no effect
FBPA Giardia inh – qHTS Assay for Inhibitors of Fructose-1,6-bisphosphate Aldolase from Giardia Lamblia. 290,000 compounds, 0.71% hits. Potency, µM (highest dose often 59.6 µM), for the others: at the top dose activity, negative = inhibition, hits mostly inhibitors. purified Giardia FBPA. A8B2U2; further: potency means the concentration at half of the fitted maximal effect; on the % scale 0 is the no-effect control and ±100 the full control effect; nearly all actives have a fitted effect of over 55% in size
Target sequence (A8B2U2 whole entry, looked up): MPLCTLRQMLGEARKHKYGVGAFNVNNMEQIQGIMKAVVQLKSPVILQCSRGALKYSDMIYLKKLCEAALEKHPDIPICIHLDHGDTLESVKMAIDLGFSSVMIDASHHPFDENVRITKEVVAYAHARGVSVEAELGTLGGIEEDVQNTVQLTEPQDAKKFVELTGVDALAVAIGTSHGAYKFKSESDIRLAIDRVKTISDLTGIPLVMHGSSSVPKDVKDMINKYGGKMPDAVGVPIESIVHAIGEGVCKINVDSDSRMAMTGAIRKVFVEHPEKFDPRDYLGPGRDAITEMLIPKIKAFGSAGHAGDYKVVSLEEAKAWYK
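Giardia FBPA (40 nM reagent) was preincubated 10 min at RT with compound (up to 57.5 uM final), then substrate plus GAPDH/TPI/NAD/arsenate coupling system with diaphorase/resazurin was added; resorufin fluorescence (525/598 nm) was read after 20 min.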
CHX counter-2 – Cycloheximide Counterscreen for Small Molecule Inhibitors of Shiga Toxin (Confirmatory). shares compounds with Shiga inhibitor. Cycloheximide counterscreen, protein synthesis reporter, Shiga toxin assay. Potency, µM (top dose mostly 38.3 µM), for the others: at the highest dose activity (activation), usual class: activators. 510 compounds, 3% hits. AID 2318, 2010; calls by dose curve; further: potency means the concentration at half of the fitted maximal effect; 0% is about no effect
The depositor's hits bear a star; u = inconclusive; x = not tested or not shown. Only a selection was taken, and hits are over-represented in it overall. Unless noted, the call rests on the fitted dose curve; in most records, active means well fitted curve in the direction sought with a large enough effect; inconclusive means small, poorly fitted or top-dose-only effect, or another doubt; inactive means no such curve, though single readings can be large; an effect the other way counts as inactive or inconclusive.

SMILES	TbPYK inhibitor	CHX counter-1	RE007 growth inh	LmPK inhibitor	Shiga inhibitor	FBPA Giardia inh	CHX counter-2
c1csc(CNc2ccnc(-c3ccoc3)n2)c1	x	x	x	x	x	-10%	x
CCC(C)C1C(C#N)=C(N)OC2=C1C(=O)CC(C)(C)C2 (stereo not given)	0%	-2	-16%	5%	14*	-4%	-2%
COc1ccc(CNC(=O)CN(C(=O)c2csnn2)c2ccc3c(c2)OCCO3)cc1	-6%	9	24%	1%	43*	-6%	4%
CCc1ccc(NC(=O)C(=O)N/N=C(\C)CC(=O)Nc2ccc(OC)cc2)cc1	2%	2	7%	1%	21	3%	x
CCOc1ccc(N(CC(=O)NCc2ccc3c(c2)OCO3)C(=O)c2csnn2)cc1	6%	4	8%	-3%	37*	-8%	1%
O=C(CN1CCN(c2ncc(C(F)(F)F)cc2Cl)CC1)NC(=O)NCc1ccccc1	-2%	2	-8%	5%	68*	1%	0%
COc1ccc(CCNC(=O)C(=O)NCC(c2cccnc2)N2CCN(c3ccccc3)CC2)cc1 (stereo not given)	2%	x	x	x	x	x	x
Cc1ccc(O)c(NC(=O)c2cc(C)no2)c1	9%	1	-27%	4%	38*	14%	6%
CO[C@]1(NC(=O)C(C(=O)O)c2ccc(O)cc2)C(=O)N2C(C(=O)O)=C(CSc3nnnn3C)COC21 (stereo not given in full)	x	x	x	x	x	-11%	x
O=CN/C=C/c1cc(F)cc(F)c1F	x	x	x	x	x	1%	x
Cc1ccc2c(N)[nH]nc2n1	-1%	11	2%	1%	82*	-4%	-1%
CN(C)S(=O)(=O)Nc1cccc(-c2cn3c(n2)SCC3)c1	0%	-3	17%	-2%	2	10%	x
COC(=O)C1(Cc2ccccc2)C=C2C(=C(c3ccccc3)C(=O)C2C)CN1 (stereo not given)	x	x	x	x	x	-20%	x
COc1ccccc1Cc1nc2ccccc2nc1SCC(=O)Nc1c(C)cccc1C	0%	x	x	x	x	x	x
Nc1nc(-c2ccc3c(c2)CCC(=O)N3)cs1	-4%	7	3%	-17%	42*	-11%	u
O=C(CC(c1ccccc1)c1ccccc1)Nc1ccc2c(c1)OCCO2	1%	16	-2%	-1%	49	x	x
CC(=O)N1CCC2(CCCN(C(=O)Nc3cccc(C#N)c3)C2)CC1	2%	x	x	x	x	-1%	x
CC(=O)Nc1ccc(C2(O)COc3ccccc3O2)cc1 (stereo not given)	-1%	14	20%	6%	132*	3%	5%
CCC(=O)N1CCN(c2ccc(NC(=O)c3ccc(Br)o3)cc2)CC1	-16%	3	32%	-3%	22*	0%	7%
COc1ccc(C/C(O)=C(\C#N)c2nc3ccccc3s2)cc1	-4%	1	-3%	1%	34*	u	-3%
CCOC(=O)C1=C(O)/C(=C\c2ccc(CNC(=O)C(=O)Nc3ccccc3)o2)N=C1C	-12%	4	3%	2%	42*	u	1%
CN1CCN(C(=O)Nc2ccccc2)CC1	1%	2	-9%	-1%	-1	u	x
Cc1noc(C)c1C(=O)Nc1ccc2c(c1)CCC2	3%	8	3%	-1%	73*	6%	-2%
CCOC(=O)CNc1c(-c2ccc(Cl)cc2)nc2cnccn12	3%	-2	0%	0%	-11	-25%	x
N#Cc1c2n(c(=S)n(-c3ccc(F)cc3)c1=O)CCCCC2	10%	-8	0%	-1%	-9	6%	x
